N-glyco inh – N-linked glycosylation inhibition | D54 ERlucT glycosylation luciferase reporter, 24 h; percent of 100 nM tunicamycin response | reporter increase, % at 12.5 µM | hit rate 0.23% among 360,000;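 active means mean luciferase reporter signal, scaled so untreated is 0 and the glycosylation-blocking control 100, at or above a set limit in every replicate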;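 further: luciferase carries N-glycosylation sites so blocking glycosylation raises the light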
F508del corr – CFTR F508del correction in bronchial cells | CFBE cells, YFP halide quenching; stimulated with forskolin plus potentiator P3; % fluorescence drop versus neutral controls | AID 720511 | activity (quench increase), % at 7.58 µM | hit rate 0.36% among 350,000;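 active means mean added fluorescence quench of at least 8% versus neutral control, with both replicates also reaching 8%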;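 further: cells transiently co-express mutant CFTR-F508del with the halide-sensitive YFP; corrector assay measuring rescue of mutant channel to the surface after 24 h compound exposure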
PvdQ inh – blocks Pseudomonas aeruginosa PvdQ acylase activity. purified PvdQ acylase, fluorescence plate reader. inhibition, % at 10 µM. hit rate 0.063% among 340,000. AID 488965; in the data active means inhibition above about 30%, passing the limit was not always enough
dFosB act – mouse delta FosB homodimer activation. purified delta FosB, TAMRA-CDK5 oligo fluorescence polarization; percent of positive-control signal above neutral wells. hit rate 0.99% among 340,000. activation, % at 25 µM. AID 493131. P13346;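 active means mean activation above about 17%, with every replicate also reaching it, limit read from the data, passing the limit was not always enough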
Target sequence (P13346 whole entry, looked up): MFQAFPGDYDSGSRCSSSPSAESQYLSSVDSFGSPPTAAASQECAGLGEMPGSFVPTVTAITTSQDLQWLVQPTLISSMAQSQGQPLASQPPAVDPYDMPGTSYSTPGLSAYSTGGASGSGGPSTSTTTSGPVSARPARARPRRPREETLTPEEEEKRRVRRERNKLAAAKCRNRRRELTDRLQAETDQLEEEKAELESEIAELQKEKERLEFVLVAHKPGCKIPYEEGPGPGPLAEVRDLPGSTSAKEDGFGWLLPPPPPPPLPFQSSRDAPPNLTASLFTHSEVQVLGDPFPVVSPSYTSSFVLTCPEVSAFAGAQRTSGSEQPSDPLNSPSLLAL
RAD52 inh – blocks human RAD52 DNA annealing | P43351 | recombinant RAD52 DNA annealing, FRET fluorescence | inhibition, % at 18.7 µM | hit rate 0.46% among 360,000;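 active means every replicate showing at least 50% inhibition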
RAD54 inh – blocks human RAD54 Holliday junction branch migration | Q92698 | FAM/BHQ fluorescence | inhibition, % at 10.4 µM | hit rate 0.14% among 360,000;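 active means mean normalized replicate activity at least 40 and at least half of replicates scoring 40 or more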;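 further: inhibitors cause a drop in the FAM fluorescence signal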
Hits are given with their value; – = inactive; · = no result given; ! = not confirmed by another sample. A selection: hits, their analogues and other compounds. The true share with any hit is near 1.5%.

SMILES	N-glyco inh	F508del corr	PvdQ inh	dFosB act	RAD52 inh	RAD54 inh
Cc1cccc(NC(=O)c2ccc3c(c2)OCCO3)n1	–	·	37	–	·	–
CCC1=Nc2cc(C(=O)NCc3cccnc3)ccc2Sc2ccc(C)cc21	–	12	–	–	–	·
Cc1ccccc1-c1ccc(C2[C@@H]3CN(S(=O)(=O)c4cn(C)cn4)C[C@H]2N3)cc1 (stereo partly specified)	·	–	·	·	–	·
O=C(/C=C(\c1ccccc1)n1cncn1)c1ccccc1	–	·	–	–	–	·
CN1C(=O)S/C(=C\c2ccc(-n3cncn3)cc2)C1=O	–	–	48.0	–	–	–
Cn1nc(-c2ccccc2)c(N2CCCCC2)cc1=O	–	–	–	–	–	·
O=c1c2ccccc2sc2c(CO)ccc(NCCN3CCCCC3)c12	–	17	–	–	–	·
O=C(N/N=C\c1c(O)ccc2ccccc12)c1cncc(Br)c1	–	35	–	–	–	–
Cc1ccc(S(=O)(=O)N(C)C[C@@H]2Oc3ccc(NC(=O)Cn4cnnn4)cc3C(=O)N([C@@H](C)CO)C[C@@H]2C)cc1	·	–	·	·	–	–
Cc1cccc(S(=O)(=O)N2CCCCN3[C@@H](CO)[C@@H](c4ccc(-c5ccccc5)cc4)[C@@H]3C2)c1	·	–	·	·	63.5	–
C[C@H](CO)N1C[C@H](C)[C@H](CN(C)C(=O)C2CCC2)Oc2cc(-c3ccccc3)ccc2S1(=O)=O	·	–	·	·	·	·
O=C(N=Nc1c(O)[nH]c2ccc(Br)cc12)c1ccccc1-n1cccc1	–	13	–	–	–	–
C[C@H](CO)N1C[C@H](C)[C@@H](CN(C)Cc2ccc(C(F)(F)F)cc2)Oc2ccc(NC(=O)C3CCCCC3)cc2CC1=O	·	–	·	·	–	–
NC(=O)Cn1c(O)c(N=NC(=O)CNC(=O)/C=C/c2ccccc2)c2ccccc21	–	–	–	18	–	–
COc1cc2c(c(OC)c1OC)-c1ccc(OC)c(=O)cc1[C@@H](NC(C)=O)CC2	–	–	–	–	–	–
CCOCCOC(=O)COC(=O)c1ccccc1NC(=O)c1ccccc1	–	11	–	–	–	·
O=C(COC(=O)c1cc(Br)ccc1O)Nc1ccc2c(c1)OCCO2	–	–	–	23.1	–	–
O=C(C1CCCC1)N1CC2(C1)[C@H](c1ccccc1)[C@@H](CO)N2CC1CCCC1	·	–	·	·	–	·
Cc1cccc(C(=O)N2CCc3cc(-c4csc(NC(=O)CN5CCCC5)n4)ccc32)c1	–	–	–	37	–	–
Cc1cc(NCc2ccccn2)n2ncc(-c3ccccc3)c2n1	–	8.5	–	–	–	–
O=C(/C(=C\c1ccccc1)c1nc2ccccc2[nH]1)c1ccc(Cl)cc1	34	·	–	–	·	·
N#Cc1c(N2CCCC2)nc(N)c2c(N)nc(N3CCCC3)cc12	40.7	·	–	–	·	·
Cc1ccc(O)c(-c2cc(C(=O)Nc3ccc(S(=O)(=O)N4CC(C)OC(C)C4)cc3)[nH]n2)c1 (stereo unspecified)	–	·	–	–	·	–
CN(CC(=O)Nc1ccc(Cl)c(C(F)(F)F)c1)C(=O)CCN1C(=O)C2CCCCC2C1=O (stereo unspecified)	–	10	–	–	–	–
CNC[C@H](Cc1ccccc1)NC[C@@H](Cc1cccc2ccccc12)NCCc1ccc(C)cc1	–	–	–	29.6	–	–
C[C@@H](NC(=O)C[C@H]1C=C[C@H](NC(=O)C2CC2)[C@@H](CO)O1)c1ccccc1	·	–	·	·	–	–
CN(C(=O)CCn1c(=S)oc2ccccc21)c1ccc(F)cc1	–	–	36	–	–	·
C[C@@H]1CN([C@H](C)CO)C(=O)Cc2cc(NC(=O)Nc3ccc(C(F)(F)F)cc3)ccc2O[C@H]1CN(C)S(C)(=O)=O	·	–	·	·	–	–
CN(C)C=Nc1ncc2c3ccccc3n(Cc3ccccc3)c2c1C#N	–	·	–	–	·	–
CC(C)NC(=O)N(C)C[C@@H]1Oc2cc(C#C[C@@H](C)O)ccc2S(=O)(=O)N([C@H](C)CO)C[C@@H]1C	·	–	·	·	–	–

Screening data: PubChem, Broad Institute
